Compounds without any hit were thinned out: in the full panel of roughly 79,000, 15% have a hit. Unmarked numbers belong to inactive results. The source made the active and inactive calls. Cut-off read from the data, not from the text of the source: active = growth inhibition above about 70%; inactive = the rest.
Tests used:
[1] = NCI Yeast Anticancer Drug Screen. Data for the rad50 strain (AID 155);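 note: 0% = growth of vehicle-only cultures of the same strain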; details: S. cerevisiae rad50 strain growth inhibition, active compounds read high
In short: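 Yeast carrying a defined DNA repair defect were exposed to test compounds, and growth was compared with vehicle-treated controls to give percent inhibition.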

[2] = NCI Yeast Anticancer Drug Screen. Data for the mec2-1 strain (AID 157); details: S. cerevisiae mec2-1 strain, active compounds read high
In short: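 Test agents were screened against the mec2-1 yeast strain, with defined DNA repair or cell cycle alteration. Growth was scored as inhibition against vehicle-only controls.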

[3] = NCI Yeast Anticancer Drug Screen. Data for the sgs1 mgt1 strain (AID 161);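 note: 0% = growth of cultures given vehicle only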; details: S. cerevisiae sgs1 mgt1 strain, active compounds read high
In short: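 Read-out: growth inhibition vs vehicle controls. Cells: mutant yeast strain deficient in DNA damage repair.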

[4] = NCI Yeast Anticancer Drug Screen. Data for the cln2 rad14 strain (AID 165);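 note: 0% = growth equal to vehicle treated cultures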; details: S. cerevisiae cln2 rad14 strain, active compounds read high
In short: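 Growth of compound-exposed yeast (cln2 rad14 genotype) measured and expressed as inhibition relative to vehicle.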

[5] = NCI Yeast Anticancer Drug Screen. Data for the bub3 strain (AID 167); details: S. cerevisiae bub3 mutant strain, active compounds read high
In short: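 Compounds were applied to a genetically altered yeast strain carrying a cell-cycle control defect. Growth inhibition was scored against vehicle-treated controls.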

[6] = NCI Yeast Anticancer Drug Screen. Data for the mlh1 rad18 strain (AID 175); details: S. cerevisiae mlh1 rad18 strain growth inhibition, active compounds read high
In short: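 In this whole-cell yeast screen, a strain with altered DNA damage repair is challenged with compound, and its growth is measured against matched vehicle-treated controls.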

[7] = at 5.0 µM (retest, dose inferred, filed as 0.5)
[8] = at 50.0 µM (retest, dose inferred, filed as 5.0)

Compound	growth inhibition [1, 7]	growth inhibition [1, 8]	growth inhibition ([1]; at 50.0 µM)	growth inhibition [2, 7]	growth inhibition [2, 8]	growth inhibition ([2]; at 50.0 µM)	growth inhibition [3, 7]	growth inhibition [3, 8]	growth inhibition ([3]; at 50.0 µM)	growth inhibition [4, 7]	growth inhibition [4, 8]	growth inhibition ([4]; at 50.0 µM)	growth inhibition [5, 7]	growth inhibition [5, 8]	growth inhibition ([5]; at 50.0 µM)	growth inhibition [6, 7]	growth inhibition [6, 8]	growth inhibition ([6]; at 50.0 µM)
COc1ccc(-c2c(-c3ccccc3)c(C)nc3[nH]c(=S)[nH]c(=S)c23)cc1OC	-4%	69%	92.2% (active)	-2%	58%	92.8% (active)	7%	89% (active)	94.4% (active)	7%	81% (active)	93.2% (active)	0%	91% (active)	69.8%	-30%	79% (active)	94.9% (active)
c1ccc2c(c1)oc1cc3ccncc3cc12	43%	96% (active)	96.8% (active)	11%	86% (active)	86.3% (active)	3%	83% (active)	94.8% (active)	9%	89% (active)	92% (active)	24%	94% (active)	96% (active)	14%	92% (active)	95.2% (active)
CC(=O)c1cccc([N+](=O)[O-])c1	-2%	5%	27.4%	-2%	2%	-9.25%	-1%	2%	24.4%	-1%	-2%	44.9%	1%	7%	9.25%	-3%	3%	9%
c1ccc(OCCN2CCN(CCOc3ccccc3)CC2)cc1	21%	29%	71.7% (active)	31%	45%	32.2%	41%	55%	67.1%	45%	47%	76.4% (active)	43%	53%	56.7%	44%	61%	44.1%
CC(C)c1ccc2c(c1)CC[C@H]1[C@](C)(CN)CCC[C@]21C	3%	98% (active)	98.8% (active)	2%	98% (active)	89.2% (active)	11%	99% (active)	99.7% (active)	3%	97% (active)	91.8% (active)	7%	99% (active)	90% (active)	-9%	98% (active)	98.4% (active)
O=C(O)C1C(Br)(c2ccccc2)C1(Br)c1ccccc1 (stereo not given)	47%	90% (active)	90.7% (active)	-1%	30%	17.7%	9%	70% (active)	69%	25%	93% (active)	83.8% (active)	-3%	10%	7.05%	-8%	55%	59.9%
Clc1ccc2ccc3cccnc3c2n1	9%	95% (active)	-38.5%	7%	97% (active)	-9.5%	0%	86% (active)	-13.2%	-4%	92% (active)	7.9%	-7%	98% (active)	20.4%	3%	94% (active)	-25.1%
CCCCCCCCCCCCCCCC1(OC)C[N+](C)(C)CCO1 (stereo not given)	99% (active)	99% (active)	99.5% (active)	100% (active)	100% (active)	99.7% (active)	99% (active)	100% (active)	99.7% (active)	100% (active)	100% (active)	99.5% (active)	99% (active)	99% (active)	99.7% (active)	99% (active)	100% (active)	99.7% (active)
CC(C)c1ccc(C(=O)C2CC2)cc1	-23%	0%	34.6%	-10%	-27%	42.9%	-12%	-14%	50.6%	9%	24%	40.5%	-29%	-20%	65.3%	-22%	-18%	21%
O.O.O=Cc1cc(Br)cc(Br)c1O.O=Cc1cc(Br)cc(Br)c1O.[Co]	58%	99% (active)	99.2% (active)	25%	99% (active)	96.7% (active)	37%	89% (active)	99% (active)	15%	99% (active)	89.5% (active)	53%	99% (active)	90.5% (active)	79% (active)	99% (active)	99.2% (active)
C=C1CC2(CC(C(C)C)CCC2C)OC1=O (stereo not given)	14%	38%	7.5%	13%	52%	-2.45%	23%	54%	14.7%	31%	57%	19.6%	42%	53%	-11.8%	35%	64%	2.3%
N#CCN1CCCCCc2ccccc21	-4%	-3%	-26.6%	0%	-18%	-12.7%	-29%	-29%	-3.15%	9%	-1%	11.2%	-14%	-32%	-3.2%	-18%	-18%	-7.65%
COc1ccc(OC)c2c1C=CC(Br)=CC2	33%	33%	55.1%	24%	24%	27%	26%	26%	45.5%	6%	6%	15.4%	19%	19%	40.8%	30%	30%	39.5%
O=C(N/C(=C\c1nc2ccccc2s1)c1ccccc1O)c1ccccc1	-10%	68%	29.8%	7%	30%	12.3%	-16%	31%	38.5%	2%	41%	17.2%	-5%	75% (active)	32.4%	19%	37%	32%
COc1ccc(OC2OC(COC(c3ccccc3)(c3ccc(OC)cc3)c3ccc(OC)cc3)C(O)C(O)C2O)cc1 (stereo not given)	4%	98% (active)	97.5% (active)	-10%	98% (active)	97% (active)	9%	69%	98.1% (active)	11%	98% (active)	97.6% (active)	4%	99% (active)	95.5% (active)	-11%	98% (active)	96.7% (active)
Nc1cccc2c1[nH]c(=O)c1ccccc12	7%	70% (active)	78.8% (active)	5%	31%	64%	2%	33%	51.9%	-4%	40%	77.9% (active)	-3%	98% (active)	75.8% (active)	9%	97% (active)	91.2% (active)
O=P(O)(CN1CCN(CP(=O)(O)c2ccccc2)CCN(CP(=O)(O)c2ccccc2)CC1)c1ccccc1	17%	65%	86.7% (active)	4%	61%	81.8% (active)	11%	51%	85% (active)	12%	58%	60%	30%	72% (active)	88.3% (active)	22%	53%	80.3% (active)
CC(=O)Nc1ccc(Nc2ccc(C(=C3C=CC(=[N+](C)CCC#N)C=C3)c3ccc(N(C)CCC#N)cc3)cc2)cc1	11%	64%	8.4%	13%	77% (active)	47.7%	44%	83% (active)	58.4%	41%	83% (active)	55.5%	45%	77% (active)	59.5%	15%	72% (active)	45%
O=C(Cc1ccccc1)c1ccccc1C(=O)NNc1ccccc1	7%	18%	49%	-5%	6%	-6.4%	-4%	-2%	-8%	4%	61%	-51.9%	43%	96% (active)	26.2%	5%	22%	-0.75%
N#CSCC(=O)c1ccc2ccccc2c1	67%	99% (active)	90.8% (active)	71% (active)	99% (active)	92.1% (active)	97% (active)	99% (active)	93.5% (active)	68%	98% (active)	91% (active)	97% (active)	98% (active)	90.5% (active)	57%	99% (active)	91.3% (active)
